Measured values published in PubChem BioAssay (Tox21).
“And” between values parts separate entries of the source, which are not always exact repeats. Equal entries are not always repeated. Inconclusive results are not listed. A call without a number means that no potency is given here. The source made the active and inactive calls. Calls follow the shape of the dose curve; as a rule, active = well fitted inhibition curve with a large enough effect in the repeat runs; inconclusive = weak or mixed curves; inactive = flat fitted curve, though single readings scatter.

Target: Voltage-gated inwardly rectifying potassium channel KCNH2 (Homo sapiens) (UniProt Q12809)
Sequence (Q12809 whole entry, looked up): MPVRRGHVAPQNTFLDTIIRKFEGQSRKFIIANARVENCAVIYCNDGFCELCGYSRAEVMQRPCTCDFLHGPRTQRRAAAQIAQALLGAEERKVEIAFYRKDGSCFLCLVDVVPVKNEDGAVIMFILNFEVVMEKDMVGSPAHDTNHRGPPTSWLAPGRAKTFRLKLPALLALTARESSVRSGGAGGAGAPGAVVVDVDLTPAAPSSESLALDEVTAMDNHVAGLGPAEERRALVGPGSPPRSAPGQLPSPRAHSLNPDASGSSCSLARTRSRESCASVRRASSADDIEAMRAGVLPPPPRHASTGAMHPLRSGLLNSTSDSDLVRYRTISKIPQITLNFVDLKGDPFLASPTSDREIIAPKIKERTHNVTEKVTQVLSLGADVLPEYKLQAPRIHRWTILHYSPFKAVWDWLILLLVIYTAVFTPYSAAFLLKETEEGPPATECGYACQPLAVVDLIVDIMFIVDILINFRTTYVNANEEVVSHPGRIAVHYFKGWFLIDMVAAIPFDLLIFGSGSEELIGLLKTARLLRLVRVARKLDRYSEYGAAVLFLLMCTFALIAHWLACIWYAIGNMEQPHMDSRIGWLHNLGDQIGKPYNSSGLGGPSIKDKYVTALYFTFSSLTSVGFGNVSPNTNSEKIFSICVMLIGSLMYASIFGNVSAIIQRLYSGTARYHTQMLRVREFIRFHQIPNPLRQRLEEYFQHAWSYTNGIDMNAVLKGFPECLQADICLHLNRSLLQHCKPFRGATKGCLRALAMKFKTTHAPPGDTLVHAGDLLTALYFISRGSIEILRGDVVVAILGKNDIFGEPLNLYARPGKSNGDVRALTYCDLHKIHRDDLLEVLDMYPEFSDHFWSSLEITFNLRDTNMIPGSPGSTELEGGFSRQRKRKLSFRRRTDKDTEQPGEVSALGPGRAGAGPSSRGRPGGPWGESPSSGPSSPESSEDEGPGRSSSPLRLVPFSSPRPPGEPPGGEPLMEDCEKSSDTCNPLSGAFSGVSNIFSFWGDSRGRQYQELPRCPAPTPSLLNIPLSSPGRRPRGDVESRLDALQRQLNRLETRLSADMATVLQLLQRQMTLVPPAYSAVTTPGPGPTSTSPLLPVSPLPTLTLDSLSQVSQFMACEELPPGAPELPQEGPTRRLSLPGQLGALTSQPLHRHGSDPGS
Experiment: Human Ether-a-go-go-Related Gene (hERG) channel small molecule antagonists: fluorescence cell-based qHTS assay (AID 1671200); also: nearly all actives have a fitted effect of over 50% in size
Conditions: hERG-U2OS cells, FluxOR thallium flux fluorescence; series mostly up to 76.8 µM
From the text: National Center for Advancing Translational Sciences [NCATS]
U.S. Environmental Protection Agency [EPA]
National Institutes of Environmental Health Sciences [NIEHS]
National Toxicology Program [NTP]
U.S. Food and Drug Administration [FDA]
Mutations in the hERG channel cause Long QT (LQT) syndrome. LQT syndrome is a cardiac disorder which can cause ventricle arrhythmia and sudden death. Additionally, compounds which block the hERG channel can cause acquired LQT syndrome. Several FDA approved drugs have been removed from the market due to their hERG blocking activity. A cell-based hERG channel inhibition assay can be used to screen chemical compounds that inhibit hERG channel. This assay measures hERG channel activity using thallium ions as surrogate ions to measure potassium into the cells.
Tox21 Assay Protocol Summary:
hERG-U2OS cells were resuspended in culture medium and dispensed into 1536-well, black wall/clear-bottom plates at 1000cells/well/3uL using a Multidrop Combi dispenser (Thermo Fisher, Waltham, MA). After plates were incubated at 37 C overnight, 3 uL of Loading Buffer provided by FluxOR II Potassium Ion Channel Assay kit (Thermo, Carlsbad, CA) was added to each well. The assay plates were then incubated at room temperature in the dark for 1h. […] After the assay plates were incubated at room temperature for 10 min, 1 uL of Stimulus Buffer provided by FluxOR II Potassium Ion Channel Assay kit was added into each well and fluorescence intensity (480nm excitation/540nm emission) was continuously measured for 2 min at 1 second intervals using a Functional Drug Screening System (FDSS) 7000EX kinetic plate reader (Hamamatsu, Japan).
Potency is read from the fitted curve at half-maximal effect.

| Structure (SMILES) | Potency |
| --- | --- |
| CC(=O)CC(c1ccccc1)c1c(O)c2ccccc2oc1=O (stereo not given) | inactive |
| O=C1O[C@H]([C@@H](O)CO)C(O)=C1O | inactive |
| COc1ccc2c(c1)c(CC(=O)O)c(C)n2C(=O)c1ccc(Cl)cc1 | inactive |
| CC12CCC(CC1)C(C)(C)O2 | inactive |
| O=C(Nc1ncc([N+](=O)[O-])s1)c1cccs1 | inactive |
| CC(O)(P(=O)(O)O)P(=O)(O)O | inactive |
| CN(C)CCOC(C)(c1ccccc1)c1ccccn1 (stereo not given) | inactive |
| OC[C@H]1O[C@H](O[C@]2(CCl)O[C@H](CCl)[C@@H](O)[C@@H]2O)[C@H](O)[C@@H](O)[C@H]1Cl | inactive |
| Cc1ncc([N+](=O)[O-])n1CCO | inactive |
| CS(=O)(=O)OCCCCOS(C)(=O)=O | inactive |
| CCCCCCCCCCCCCCCC[N+](C)(C)Cc1ccccc1 | 1.79 µM (active) and 4.98 µM (active) and 6.74 µM (active) |
| COc1cccc(O)c1O | inactive |
| C=C(C)C(=O)OCC(C)O (stereo not given) | inactive |
| C/C=C/C=C/C(=O)O | inactive |
| CCc1nc(N)nc(N)c1-c1ccc(Cl)cc1 | inactive |
| O=c1[nH]cc(F)c(=O)[nH]1 | inactive |
| C1=CC2C3C=CC(C3)C2C1 (stereo not given) | inactive |
| Nc1ccc(O)c([N+](=O)[O-])c1 | inactive |
| Cc1c(C(=O)O)c(O)cc2c1C(=O)c1c(O)c([C@@H]3O[C@H](CO)[C@@H](O)[C@H](O)[C@H]3O)c(O)c(O)c1C2=O | inactive |
| Cc1cc(C)nc(NS(=O)(=O)c2ccc(N)cc2)n1 | inactive |

| Structure (SMILES) | Potency |
| --- | --- |
| CC(C)NCC(O)c1ccc(O)c(O)c1 (stereo not given) | inactive |
| O=C1OC2(c3ccccc31)c1cc(Br)c(O)c(Br)c1Oc1c2cc(Br)c(O)c1Br | inactive |
| CCCCCCc1ccc(O)cc1O | inactive |
| CCN(Cc1c(F)cccc1Cl)c1c([N+](=O)[O-])cc(C(F)(F)F)cc1[N+](=O)[O-] | inactive |
| Cc1ccc(S(=O)(=O)O)cc1 | inactive |
| NC(=O)c1cccnc1 | inactive |
| Cn1c(=O)c2c(ncn2C)n(C)c1=O | inactive |
| C=C1CC[C@H](O)C/C1=C\C=C1/CCC[C@]2(C)[C@@H]([C@H](C)CCCC(C)C)CC[C@@H]12 | inactive |
| Cc1cn([C@H]2C=C[C@@H](CO)O2)c(=O)[nH]c1=O | inactive |
| CNNCc1ccc(C(=O)NC(C)C)cc1 | inactive |
| CCOc1ccc(NC(C)=O)cc1 | inactive |
| Nc1c2c(nc3ccccc13)CCCC2 | inactive |
| Nc1ccc([N+](=O)[O-])cc1O | inactive |
| CC(C)C(=O)Nc1ccc([N+](=O)[O-])c(C(F)(F)F)c1 | inactive |
| COc1ccc2cc(S(=O)(=O)N[C@H](CC(=O)N[C@H](Cc3ccc(CN4[C@H](C)CCC[C@@H]4C)cc3)C(=O)N(C)C(C)C)c3ccc4c(c3)OCO4)ccc2c1 | 7.34 µM (active) |
| COc1ccc(CN(CCN(C)C)c2ccccn2)cc1 | 21.7 µM (active) and 20.1 µM (active) |
| CC(=O)C(=O)O | inactive |
| CN(N=O)C(=O)N[C@@H]1[C@@H](O)[C@H](O)[C@@H](CO)O[C@@H]1O | inactive |
| CC1(C)O[C@@H]2C[C@H]3[C@@H]4CCC5=CC(=O)C=C[C@]5(C)[C@@]4(F)[C@@H](O)C[C@]3(C)[C@]2(C(=O)CO)O1 | inactive |
| CC(=O)CCC(=O)O | inactive |
